Data reported in PubChem BioAssay (NCI).
This is part of a sample that, as a whole, favours compounds with a hit. Of some 79,000 tested, about 15% had one in any assay. Rule as the data show it: active = growth inhibition above about 70%; inactive = the rest. Where a SMILES comes first, the peptide text is derived from it. [ ]: non-standard residue; d: D form. The star is where a group is joined. Nle = CCCC[CH](N)C(=O)O; Cbz = O=C(OCc1ccccc1)*; OBn = c1ccc(CO*)cc1

What was measured:
[1] = NCI Yeast Anticancer Drug Screen. Data for the rad50 strain (AID 155);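 also: 0% = growth of vehicle-only cultures of the same strain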; details: S. cerevisiae rad50 strain growth inhibition; at 50.0 µM; hits give high values
Outline: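 Growth of the mutant yeast was measured after compound exposure and referenced to vehicle-treated cultures.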

[2] = NCI Yeast Anticancer Drug Screen. Data for the mec2-1 strain (AID 157); details: S. cerevisiae mec2-1 strain, at 50.0 µM, hits give high values
Outline: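 Test agents were screened against the mec2-1 yeast strain, with defined DNA repair or cell cycle alteration. Growth was scored as inhibition against vehicle-only controls.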

[3] = NCI Yeast Anticancer Drug Screen. Data for the sgs1 mgt1 strain (AID 161);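 also: 0% = growth of cultures given vehicle only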; details: S. cerevisiae sgs1 mgt1 strain, at 50.0 µM, hits give high values
Outline: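 Mutant yeast exposed to compound; growth scored against vehicle-only wells.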

[4] = NCI Yeast Anticancer Drug Screen. Data for the cln2 rad14 strain (AID 165);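 also: 0% = growth equal to vehicle treated cultures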; details: S. cerevisiae cln2 rad14 strain, at 50.0 µM, hits give high values
Outline: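 Growth of compound-exposed yeast (cln2 rad14 genotype) measured and expressed as inhibition relative to vehicle.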

[5] = NCI Yeast Anticancer Drug Screen. Data for the bub3 strain (AID 167); details: S. cerevisiae bub3 mutant strain, at 50.0 µM, hits give high values
Outline: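 Whole-cell yeast assay. The mutant strain was incubated with compounds, and growth inhibition was determined by comparison with vehicle-treated cells.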

[6] = NCI Yeast Anticancer Drug Screen. Data for the mlh1 rad18 strain (AID 175); details: S. cerevisiae mlh1 rad18 strain growth inhibition; at 50.0 µM; hits give high values
Outline: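 In this whole-cell yeast screen, a strain with altered DNA damage repair is challenged with compound, and its growth is measured against matched vehicle-treated controls.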

Measured: growth inhibition

O=C(Nc1ccc(Cl)cc1)c1ccc(Cl)cc1Cl
inactive: [1] -11.8% | [2] 10.7% | [3] -2.5% | [4] -39.1% | [5] 13.7% | [6] -0.15%

COc1ccc(/C=C2\N=C(c3ccccc3)OC2=O)c(OC)c1C
inactive: [1] -6.1% | [2] -4.9% | [3] -1.65% | [4] -60.4% | [5] 1.9% | [6] -9.95%

Cc1cc2c(c(O)c1-c1c(C)cc(O)c3c1C(=O)C=CC3=O)C(=O)C=CC2=O
inactive: [1] -7.1% | [2] -43.4% | [3] -8.5% | [4] -0.2% | [5] -27.9% | [6] -43.2%

O=C(O)c1ccc(B(O)O)cc1[N+](=O)[O-]
inactive: [1] 11.8% | [2] 4.75% | [3] 7.35% | [4] 8.7% | [5] 34.9% | [6] 5.15%

COc1nc(NC2OC(CO)C(O)C(O)C2O)c(C=O)c(=O)n1C (stereo unspecified)
inactive: [1] 2.45% | [2] -6.55% | [3] -16.1% | [4] 9.9% | [5] -7.3% | [6] -7.4%

O=C(Nc1ccc([N+](=O)[O-])cc1)Oc1c(Cl)cc(Cl)c(Cl)c1[N+](=O)[O-]
inactive: [1] 43.6% | [2] -18.7% | [3] 57.2% | [4] 25.6% | [5] 2.3% | [6] 60.4%

O=c1[nH]c2cc([N+](=O)[O-])ccc2nc1/C=C(\O)c1ccco1
inactive: [1] 7.7% | [2] -14.2% | [3] 7.9% | [4] -0.65% | [5] -18.7% | [6] 22.1%

CCC1C(=O)Nc2ccccc21 (stereo unspecified)
inactive: [1] 16.4% | [2] 16.9% | [3] 1.3% | [4] 7.85% | [5] 13.8% | [6] 8.5%

COc1ccc2c(ccc[n+]2CC(=O)c2ccc(SC)cc2)c1
inactive: [1] 1.9% | [2] 12.3% | [3] 20.1% | [4] 21.4% | [5] 19.6% | [6] 0.75%

NC(=O)N/N=C/c1ccc(O)cc1
inactive: [1] 5.15% | [2] -1.15% | [3] 1% | [4] -11.1% | [5] -3.85% | [6] -1.5%

C=C1CC(OC(C)=O)/C=C(/C)CCC(C(C)(C)O)CC1O (stereo unspecified)
inactive: [1] 6.7% | [2] -32% | [3] -11.2% | [4] 7.65% | [5] -8% | [6] -20.9%

CCCCC(NC(=O)C1CCCN1C(=O)OCc1ccccc1)C(=O)OCc1ccccc1 (stereo not drawn) (Cbz-Pro-[Nle]-OBn; configuration not given here)
inactive: [1] 12.4% | [2] 12.2% | [3] 11.4% | [4] -10.9% | [5] -5.45% | [6] 15.9%

CCC(=O)c1ccc(O)c(C)c1
inactive: [1] 4.85% | [2] -2.9% | [3] 0.2% | [4] -2.6% | [5] 37.7% | [6] 2.45%

CCCC1CCCCC1O (stereo unspecified)
inactive: [1] -9.55% | [2] -38.8% | [3] -24.4% | [4] 7.15% | [5] -24.2% | [6] -6.95%

COc1cc(C(CC#N)CC#N)cc(OC)c1OC
inactive: [1] -3.4% | [2] -15.8% | [3] 25.8% | [4] 6.45% | [5] 8.95% | [6] 8%

CC(=O)CC(=O)NCC#N
inactive: [1] 27.9% | [2] 15.8% | [3] 23.9% | [4] 25.6% | [5] 11.8% | [6] 24.6%

CCCCn1c2c(c3ccccc3c1=O)C(=O)c1ccccc1-2
inactive: [1] 12.1% | [2] -15.7% | [3] -4.8% | [4] 2.1% | [5] -18% | [6] -53%

COC(=O)CCCC1(CCCC(=O)OC)CCCCCCCCC(CCCC(=O)OC)(CCCC(=O)OC)C(=O)C1=O
inactive: [1] 21.8% | [2] 36.9% | [3] 37.2% | [4] 45.5% | [5] 35.8% | [6] 47.6%

C=C1CC2C(=O)N(c3ccccc3)C(=O)C2CC1n1[nH]c(=O)n(Cc2ccccc2)c1=O (stereo unspecified)
inactive: [1] 3.8% | [2] 3.1% | [3] 9.65% | [4] -29.8% | [5] 15.7% | [6] -5.7%

Cc1c([N+](=O)[O-])ccc2c1C(=O)c1ccccc1C2=O
inactive: [1] -41.6% | [2] -0.35% | [3] -39.9% | [4] 2.7% | [5] -5.7% | [6] 39.5%

Cc1cc(C)c(S(=O)(=O)O)c(Cc2ccccc2)c1
inactive: [1] -14.4% | [2] -10.6% | [3] 31.5% | [4] -11.6% | [5] -3.35% | [6] 0.45%
